Measured values: ChEMBL document CHEMBL4513216, “Probing the Open Global Health Chemical Diversity Library for Multistage-Active Starting Points for Next-Generation Antimalarials” (ACS Infect Dis, 2020)
Among all 69,000 compounds or so, about 8,600 (12%) showed an effect of 50% or more. For the sample, strong results were picked, then their nearest neighbours and some compounds at random.

Each molecule was assayed on Plasmodium berghei (assay: Screen against P. berghei liver stage (PbLuc), transformed with Luciferase, at 10uM). Settings: tested at 10 uM.
Assay type: functional, HepG2
Molecule `CCN1CC(=O)NCC12CCN(C(=O)c1ccco1)C2` (centres undefined) has an INHIBITION of 1.34%. In the case of `CCOC(=O)[C@@H]1[C@@H](c2ccccc2)CN2CCNC[C@H]12`, the INHIBITION is reported as 50.2%. Molecule `Cc1ccnc(C2CCN(C(=O)CCn3ncc4ccccc43)C2)n1` (centres undefined) has an INHIBITION of 5.11%. Molecule `COc1ccccc1OC1(C(=O)O)CCN(c2ncnc(C)c2C)CC1` has an INHIBITION of 55.4%. `CCN1CCN(c2nc(O)cc(Cc3ccccc3F)n2)CC1` showed an INHIBITION of 10.9%. `COc1cccc(-n2nnc(C(=O)N3CCCC(C)C3)c2C)c1` (centres undefined) gave an INHIBITION of -60.35%. Work on `Cc1csc(CN(C)CCOc2ccccc2)n1` yielded an INHIBITION of -4.23%. `Cn1nc2c(cc1=O)CN(Cc1nc3ccccc3c(=O)[nH]1)CC2` gave an INHIBITION of 9.04%. Work on `Cc1nn(C)c(N2CCOCC2)c1CNCc1ccc2c(c1)OCO2` yielded an INHIBITION of 7.67%. Work on `Cc1ccc2c(n1)N(CCn1cccn1)CCN(CC1CC1)C2` yielded an INHIBITION of -6.3%. Molecule `COc1ccccc1[C@@H]1CN(Cc2ccc3nsnc3c2)C[C@H]1C(=O)O` has an INHIBITION of 68.2%. In the case of `CSCCC(NC(=O)c1ccc2ccccc2n1)C(=O)NC1CC1` (centres undefined), the INHIBITION is reported as 43.7%. In the case of `COCCC(=O)N1CCC(c2nnc(-c3ccsc3)o2)CC1`, the INHIBITION is reported as 0.75%. With `Cc1cnc(C(=O)NCc2ccnc(N(C)C)c2)cn1` the INHIBITION was 11.6%. With `CCCc1nnsc1C(=O)NCC(O)c1cccs1` (centres undefined) the INHIBITION was 19.9%. Molecule `O=C(NCc1cccs1)[C@@H]1CC[C@@H]2[C@@H](CCN2CC2CCC2)O1` has an INHIBITION of 30.3%. With `Cc1cc(C)n(-c2ccc(CNCc3ccc(OC(C)C)cc3)cn2)n1` the INHIBITION was 53.5%. With `Cc1ccccc1CS(=O)(=O)Cc1nc(C2CC2)no1` the INHIBITION was 9.16%. `O=C(NCC1CCCCC1)N1C[C@@H]2C[C@H](C(=O)N3CCOCC3)[C@H](C1)O2` gave an INHIBITION of 22.2%. Molecule `Cc1cc(C)c(CNC(=O)NCc2ccncc2)c(=O)[nH]1` has an INHIBITION of 37.9%. Work on `COc1cccc(-c2noc(C3CCN(Cc4ccccc4F)C3)n2)c1` (centres undefined) yielded an INHIBITION of 84.2%. Work on `O=C(c1ccncc1)N1CCC2(CC1)CCN(C(=O)c1cccnc1)C2` yielded an INHIBITION of 53.9%. With `Cc1nc(C)c(C(C)NCc2c(C(C)C)nn(C)c2N(C)C)s1` (centres undefined) the INHIBITION was 1.2%. `O=S(=O)(CCN1CCCC1Cn1cncn1)c1ccccc1` (centres undefined) was tested, and the INHIBITION was -43.6%. Molecule `COCC(=O)N1CC[C@@H]2O[C@@H](C)C[C@H]2C1` has an INHIBITION of 10.1%. `COc1ccc(C2(NC(=O)C3CC(=O)N(C)C3)CCCC2)cc1` (centres undefined) was tested, and the INHIBITION was 26%. Work on `Cc1cccc(CNc2cncc(-n3cccn3)n2)c1` yielded an INHIBITION of 47.6%. Work on `COCCC(=O)N1CCC2(CC1)CN(C(C)=O)Cc1ccccc1O2` yielded an INHIBITION of 14.805%. Work on `Cc1cc(=O)c2ccccc2n1CC1CCCN(C)C1` (centres undefined) yielded an INHIBITION of -9.92%. For `O=C(NCc1cc(-c2ccccc2)no1)NCC1CCCO1` (centres undefined), the INHIBITION was 1.06%. `C/C=C(\C)CN1C[C@H](NC(=O)CCOC)[C@@H](c2ccc(C)o2)C1` gave an INHIBITION of 63.5%. `Cc1cc(S(=O)(=O)N2CCCc3ccc(F)cc32)sc1C(=O)O` was tested, and the INHIBITION was 26.8%. Molecule `CNC(=O)[C@@]12CCO[C@@H]1CCN(S(=O)(=O)c1ccccc1C)C2` has an INHIBITION of 6.6%. Molecule `O=C(O)C1CCCN(c2nc3c(-c4ccccc4)csc3c(=O)[nH]2)C1` (centres undefined) has an INHIBITION of 36.6%. `Cc1c(C(C)Nc2ncnc3sccc23)cnn1C` (centres undefined) gave an INHIBITION of 55.5%. `CC(C)Oc1ccc(CN2CCN3CCN(C)CC3C2)cc1CO` (centres undefined) was tested, and the INHIBITION was -6.97%. Molecule `COCCOCCNC(=O)N1CCc2c(F)ccc(F)c2C1` has an INHIBITION of 5.38%. `NC(=O)C1CCN(CCc2ccc(NCc3cccnc3)cc2)CC1` showed an INHIBITION of 25.3%. In the case of `CCCn1cnnc1CN(C)C(=O)C1CCCN(C2CCN(C)CC2)C1` (centres undefined), the INHIBITION is reported as -21.3%. In the case of `Cc1ncsc1CNC(=O)NCC1(c2ccc3c(c2)OCO3)CC1`, the INHIBITION is reported as 70.2%. In the case of `CCn1cc(NC(=O)NCCc2ccc3c(c2)OCO3)cn1`, the INHIBITION is reported as -23.9%. In the case of `CN(Cc1ccccc1C(F)(F)F)C(C(N)=O)c1ccccc1` (centres undefined), the INHIBITION is reported as 36.3%. Work on `CN1CCCCCC1C(=O)N1CCCN(c2ccccc2)CC1` (centres undefined) yielded an INHIBITION of 45.6%. For `Cn1ccnc1C1(O)CCN(C(=O)CCc2ccccc2)CC1`, the INHIBITION was 27.465%. In the case of `COC1CN(C(=O)CC(C)C)CCC(=O)N(C)c2ccccc21` (centres undefined), the INHIBITION is reported as 1.8%. `c1cc(-c2nc(CN3CCc4c(ncn4C4CC4)C3)cs2)cs1` showed an INHIBITION of 22.6%. In the case of `NC(=O)C1CN(c2ccc(F)cc2)CCN1` (centres undefined), the INHIBITION is reported as 25.8%. With `Cc1nc(C)c(C(=O)N2CCC(O)(Cn3ccc4ccncc43)CC2)s1` the INHIBITION was -57.4%. With `CCc1ncnc2c1CCN(C(=O)c1cccn1C)CC2` the INHIBITION was 64.9%. With `CC(C)c1nc(CN(C)C(=O)CNC(N)=O)cs1` the INHIBITION was 41.5%. `Cn1cc(C(=O)NCC2CCN(C(=O)NC3CC3)CC2)cn1` was tested, and the INHIBITION was -16%. `COc1cccc(C2c3c(n[nH]c3C)N=C3COC(=O)C32)c1O` (centres undefined) was tested, and the INHIBITION was 48%. `O=C(NCc1ccc2c(c1)CCCO2)c1ccccc1C1CCNC1` (centres undefined) was tested, and the INHIBITION was -26.1%. In the case of `Cc1ccc(CCC(=O)N2CCC(Nc3cccnn3)CC2)cc1`, the INHIBITION is reported as 52.5%. With `NC(=O)N1CCC(C(=O)NCc2nncn2-c2ccccc2)CC1` the INHIBITION was 38.5%. `COCCCC1CCCCN1C(=O)c1ccc(SCCO)cc1` (centres undefined) was tested, and the INHIBITION was 52.6%. Molecule `Cc1nn(Cc2ccc(C(=O)NC3CCS(=O)(=O)C3)cc2)c(C)c1Br` (centres undefined) has an INHIBITION of 7.3%. With `Cn1ccnc1CN1CCC2(CC1)COCCN(c1ncccn1)C2` the INHIBITION was 62.3%. Work on `CS(=O)(=O)CCN(CCCO)C1CCc2ccccc21` (centres undefined) yielded an INHIBITION of 18.3%. For `Cc1cc(F)ccc1-c1cc(NCCO)nc2[nH]ccc12`, the INHIBITION was -13.1%. `CCC(CNC(=O)c1ccc(Br)o1)N1CCc2ccccc2C1` (centres undefined) gave an INHIBITION of 16.8%. Work on `Cc1nn(C)c2c(N3CCN(C(=O)C(C)C)CC3)ncnc12` yielded an INHIBITION of 10.1%. Molecule `CC(C)(C)S(=O)(=O)CCNC(=O)c1ccc2cc[nH]c2c1` has an INHIBITION of -19.7%. Molecule `C=C(C)COc1ccccc1CNCCc1cc(O)nc(C)n1` has an INHIBITION of 7.65%.
